Measured values reported in PubChem BioAssay (NCATS).
Inconclusive results are not listed. Active and inactive are the calls of the source. Calls come from the whole dose curve; as a rule, active = well fitted inhibition curve with a large enough effect; inconclusive = small, poorly fitted or top-dose-only effect; inactive = flat fitted curve, though single readings scatter.

What follows are compounds tested on JCK (assay: qHTS profiling for inhibitors of Plasmodium falciparum proliferation (AID 504749; note: nearly all actives have a fitted effect of over 60% in size;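 for activity, negative = inhibition: 0% = DMSO vehicle and full inhibition = artemisinin control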)). Conditions: P. falciparum in erythrocytes, SYBR Green DNA, 72 h; series mostly up to 28.7 µM; activity, negative = inhibition: at the top concentration.
Procedure, shortened: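 In a 72 h erythrocytic culture (37 C, humidified, 5% CO2) at 2.5% hematocrit and 0.3% starting parasitemia, compounds were tested; SYBR Green I in detergent lysis buffer stained parasite DNA overnight.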
Potency is the fitted concentration of half-maximal effect.

Row | SMILES | activity, negative = inhibition | Potency
1 | COc1ccc(CCN(C)CCCC(C#N)(c2ccc(OC)c(OC)c2)C(C)C)cc1OC (stereo unspecified) | -4.35% (inactive) | 
2 | Nc1c2c(nc3ccccc13)CCCC2 | -13.9% (inactive) | 
3 | CCC1(c2ccccc2)C(=O)NCNC1=O | 0.517% (inactive) | 
4 | O=C(Nc1ccc([N+](=O)[O-])cc1Cl)c1cc(Cl)ccc1O | -9.77% (inactive) | 
5 | Cc1cc(C(C)(C)C)cc(C)c1CC1=NCCN1 | -0.0262% [at 12.8 µM] (inactive) | 
6 | CC(CCc1ccc(O)cc1)NCCc1ccc(O)c(O)c1 (stereo unspecified) | 15.9% (inactive) | 
7 | Clc1ccc2c(c1)C(N1CCNCC1)=Nc1ccccc1O2 | -13.6% (inactive) | 
8 | CN(C)CCCN1c2ccccc2CCc2ccc(Cl)cc21 | -29.9% (inactive) | 
9 | CC(COc1ccccc1)N(CCCl)Cc1ccccc1 (stereo unspecified) | -8.94% (inactive) | 
10 | Clc1ccc(C(c2ccccc2Cl)C(Cl)Cl)cc1 (stereo unspecified) | 1.02% (inactive) | 
11 | COc1cc2c(c(OC)c1OC)-c1ccc(OC)c(=O)cc1[C@@H](NC(C)=O)CC2 | 0.174% (inactive) | 
12 | Cn1c(=O)c2[nH]cnc2n(C)c1=O | -0.519% (inactive) | 
13 | CN(C)CCOC(c1ccccc1)c1ccccc1 | -16.8% (inactive) | 
14 | Cc1cn([C@H]2C[C@H](N=[N+]=[N-])[C@@H](CO)O2)c(=O)[nH]c1=O | -2.95% (inactive) | 
15 | O=c1[nH]cc(F)c(=O)[nH]1 | -23.1% (inactive) | 
16 | CCOC(=O)Nc1ccc(NCc2ccc(F)cc2)nc1N |  | 14.1 µM (active)
17 | CCOC(=O)c1ncn2c1CN(C)C(=O)c1cc(F)ccc1-2 | 4.87% (inactive) | 
18 | CC(C)NCC(O)COc1ccc(CCOCC2CC2)cc1 (stereo unspecified) | -6.76% (inactive) | 
19 | CNCCCC12CCC(c3ccccc31)c1ccccc12 | -23.2% (inactive) | 
20 | CN1CCC(=C2c3ccccc3C=Cc3ccccc32)CC1 | -1.21% (inactive) | 
21 | CC1(CN2CCC(n3c(=O)[nH]c4ccccc43)CC2)OCc2ccccc2-n2cccc21 (stereo unspecified) | -17.6% (inactive) | 
